# Measurements from the supplement of paper PMC10849652.
# About 8,800 targets were measured; listed, in parts, are those with a hit and a random draw of the rest. About 0.5% of all pairs of compound and target were hits.
# Compound: CC1=C(C(CC(=O)N1)C2=CC=C(C=C2)C(F)(F)F)C(=O)NC3=C(C=C4C(=C3)C=NN4)F
# Experiment: log2 fold change, soluble protein after heating vs DMSO (PISA); higher = thermal stabilisation; K562 lysate, 10 uM; active = over 0.2 and 3.5 SD of the protein, either way, in both replicates (recomputed)
# Method in brief: (§1)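 Log-two fold change in thermal stability relative to solvent controls is reported from duplicates. For each sample, crude K562 extract from dounce-homogenised pellets in PBS pH 7.4 with 1 mM MgCl2, at 1 mg/mL protein, was treated with 10 μM compound for 30 min. Aliquots heated for 3 min across 48°C-58°C were pooled, brought to 0.5% NP-40 at 4°C and cleared at 21,000xg for 90 min. The supernatant was quantified by TMTpro 16plex LC-MS/MS with channel sums equalised.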
# Sequence of UniProt P06753 (P06753 whole entry, looked up): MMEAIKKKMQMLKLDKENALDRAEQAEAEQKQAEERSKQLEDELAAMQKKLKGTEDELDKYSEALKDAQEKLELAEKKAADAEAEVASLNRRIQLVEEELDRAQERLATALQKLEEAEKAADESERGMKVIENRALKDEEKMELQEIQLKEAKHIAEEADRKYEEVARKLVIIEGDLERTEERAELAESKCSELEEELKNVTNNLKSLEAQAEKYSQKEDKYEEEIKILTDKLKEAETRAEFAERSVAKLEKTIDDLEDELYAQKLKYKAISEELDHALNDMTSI
# Sequence of UniProt Q9BRZ2 (Q9BRZ2 whole entry, looked up): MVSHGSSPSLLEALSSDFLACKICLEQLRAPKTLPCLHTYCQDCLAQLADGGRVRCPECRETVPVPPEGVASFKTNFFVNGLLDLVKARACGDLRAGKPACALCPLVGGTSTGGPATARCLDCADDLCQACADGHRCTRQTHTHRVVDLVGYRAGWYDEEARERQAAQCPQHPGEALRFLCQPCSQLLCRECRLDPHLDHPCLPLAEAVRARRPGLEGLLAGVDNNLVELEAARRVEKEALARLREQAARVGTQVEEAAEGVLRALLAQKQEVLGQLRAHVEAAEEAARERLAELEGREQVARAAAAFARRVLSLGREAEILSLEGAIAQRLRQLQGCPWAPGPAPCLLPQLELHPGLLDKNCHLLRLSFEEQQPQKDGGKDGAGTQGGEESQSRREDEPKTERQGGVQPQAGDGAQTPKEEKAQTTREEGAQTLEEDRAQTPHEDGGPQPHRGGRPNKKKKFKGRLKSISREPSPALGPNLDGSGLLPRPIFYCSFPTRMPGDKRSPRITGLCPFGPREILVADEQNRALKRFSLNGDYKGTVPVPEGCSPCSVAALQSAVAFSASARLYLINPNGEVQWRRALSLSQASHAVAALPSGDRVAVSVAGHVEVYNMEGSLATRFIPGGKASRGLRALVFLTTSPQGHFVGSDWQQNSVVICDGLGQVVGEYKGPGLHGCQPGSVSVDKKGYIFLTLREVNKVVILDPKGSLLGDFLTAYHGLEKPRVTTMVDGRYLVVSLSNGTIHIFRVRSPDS
# Sequence of UniProt O95857 (O95857 whole entry, looked up): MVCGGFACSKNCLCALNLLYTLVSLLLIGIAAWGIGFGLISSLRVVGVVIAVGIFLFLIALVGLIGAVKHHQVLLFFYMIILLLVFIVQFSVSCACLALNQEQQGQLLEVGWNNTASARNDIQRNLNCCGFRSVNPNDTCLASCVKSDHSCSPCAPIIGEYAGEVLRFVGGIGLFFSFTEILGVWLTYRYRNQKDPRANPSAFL
# Sequence of UniProt P42167 (P42167 whole entry, looked up): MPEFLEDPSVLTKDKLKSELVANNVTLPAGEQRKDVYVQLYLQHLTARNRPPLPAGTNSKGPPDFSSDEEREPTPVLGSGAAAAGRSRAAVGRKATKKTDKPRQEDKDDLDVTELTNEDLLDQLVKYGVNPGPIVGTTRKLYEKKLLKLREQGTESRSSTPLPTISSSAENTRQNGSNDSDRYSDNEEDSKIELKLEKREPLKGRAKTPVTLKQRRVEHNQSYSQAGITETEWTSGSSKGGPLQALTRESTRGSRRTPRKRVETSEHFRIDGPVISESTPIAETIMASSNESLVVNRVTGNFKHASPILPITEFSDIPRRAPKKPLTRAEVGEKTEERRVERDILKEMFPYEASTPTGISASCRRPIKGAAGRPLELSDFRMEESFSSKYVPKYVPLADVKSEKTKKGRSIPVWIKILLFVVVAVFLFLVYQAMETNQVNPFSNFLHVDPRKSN
# Sequence of UniProt Q8IZ69 (Q8IZ69 whole entry, looked up): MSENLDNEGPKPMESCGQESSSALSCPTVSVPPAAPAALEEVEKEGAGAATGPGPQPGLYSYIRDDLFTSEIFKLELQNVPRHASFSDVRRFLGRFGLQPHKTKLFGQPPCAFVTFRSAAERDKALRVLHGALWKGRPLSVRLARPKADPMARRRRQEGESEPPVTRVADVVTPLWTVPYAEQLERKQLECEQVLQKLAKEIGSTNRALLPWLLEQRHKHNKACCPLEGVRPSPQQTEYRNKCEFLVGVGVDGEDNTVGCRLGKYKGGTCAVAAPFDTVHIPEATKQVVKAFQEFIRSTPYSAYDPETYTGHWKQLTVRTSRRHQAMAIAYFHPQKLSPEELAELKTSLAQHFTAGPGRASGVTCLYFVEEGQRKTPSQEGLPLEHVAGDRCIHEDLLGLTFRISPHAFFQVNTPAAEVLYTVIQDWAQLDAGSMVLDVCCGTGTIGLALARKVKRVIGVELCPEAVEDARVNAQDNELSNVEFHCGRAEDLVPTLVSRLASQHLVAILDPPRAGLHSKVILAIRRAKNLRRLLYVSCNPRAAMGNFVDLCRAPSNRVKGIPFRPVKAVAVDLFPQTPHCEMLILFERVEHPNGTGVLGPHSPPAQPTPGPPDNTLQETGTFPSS
# Sequence of UniProt Q8WUH2 (Q8WUH2 whole entry, looked up): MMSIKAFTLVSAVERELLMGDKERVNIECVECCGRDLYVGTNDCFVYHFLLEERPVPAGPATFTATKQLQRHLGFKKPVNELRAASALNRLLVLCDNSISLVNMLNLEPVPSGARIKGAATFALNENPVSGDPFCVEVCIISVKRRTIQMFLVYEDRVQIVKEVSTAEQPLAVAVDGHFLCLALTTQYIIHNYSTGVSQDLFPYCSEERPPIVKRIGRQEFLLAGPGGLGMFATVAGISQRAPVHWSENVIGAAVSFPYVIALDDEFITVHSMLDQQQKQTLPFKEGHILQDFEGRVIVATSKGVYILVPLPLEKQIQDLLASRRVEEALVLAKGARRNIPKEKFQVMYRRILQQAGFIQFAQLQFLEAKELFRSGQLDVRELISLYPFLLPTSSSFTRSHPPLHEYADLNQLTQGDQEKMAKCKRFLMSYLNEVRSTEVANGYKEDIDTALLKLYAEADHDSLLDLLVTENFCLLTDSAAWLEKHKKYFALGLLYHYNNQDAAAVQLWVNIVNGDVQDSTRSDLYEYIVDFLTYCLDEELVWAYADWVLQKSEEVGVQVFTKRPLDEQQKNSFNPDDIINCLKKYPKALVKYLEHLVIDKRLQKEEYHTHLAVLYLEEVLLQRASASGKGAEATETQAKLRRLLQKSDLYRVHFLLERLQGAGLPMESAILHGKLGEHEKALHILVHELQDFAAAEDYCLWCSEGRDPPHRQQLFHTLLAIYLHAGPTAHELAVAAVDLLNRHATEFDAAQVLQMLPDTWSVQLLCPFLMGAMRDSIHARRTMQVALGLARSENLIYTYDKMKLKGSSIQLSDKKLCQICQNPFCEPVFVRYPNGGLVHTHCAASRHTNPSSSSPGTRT
# Sequence of UniProt Q9H892 (Q9H892 whole entry, looked up): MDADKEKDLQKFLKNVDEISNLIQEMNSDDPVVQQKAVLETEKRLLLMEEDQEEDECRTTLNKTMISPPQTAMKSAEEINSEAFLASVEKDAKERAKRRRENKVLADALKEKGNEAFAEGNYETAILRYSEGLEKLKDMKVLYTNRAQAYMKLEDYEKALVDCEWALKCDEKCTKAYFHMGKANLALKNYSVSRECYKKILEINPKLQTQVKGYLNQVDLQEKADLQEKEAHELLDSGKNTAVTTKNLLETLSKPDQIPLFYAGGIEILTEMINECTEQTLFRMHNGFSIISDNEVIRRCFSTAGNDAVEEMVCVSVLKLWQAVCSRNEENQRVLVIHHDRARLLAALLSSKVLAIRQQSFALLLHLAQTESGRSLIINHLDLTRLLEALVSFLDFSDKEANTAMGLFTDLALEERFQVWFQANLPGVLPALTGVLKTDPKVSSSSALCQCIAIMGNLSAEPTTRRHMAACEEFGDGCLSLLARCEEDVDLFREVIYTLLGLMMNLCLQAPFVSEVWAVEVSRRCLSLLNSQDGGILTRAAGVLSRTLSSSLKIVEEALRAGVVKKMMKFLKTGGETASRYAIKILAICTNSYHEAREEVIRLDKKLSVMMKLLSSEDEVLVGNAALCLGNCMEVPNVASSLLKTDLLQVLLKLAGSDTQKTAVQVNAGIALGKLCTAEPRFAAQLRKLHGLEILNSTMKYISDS
# Sequence of UniProt Q9H497 (Q9H497 whole entry, looked up): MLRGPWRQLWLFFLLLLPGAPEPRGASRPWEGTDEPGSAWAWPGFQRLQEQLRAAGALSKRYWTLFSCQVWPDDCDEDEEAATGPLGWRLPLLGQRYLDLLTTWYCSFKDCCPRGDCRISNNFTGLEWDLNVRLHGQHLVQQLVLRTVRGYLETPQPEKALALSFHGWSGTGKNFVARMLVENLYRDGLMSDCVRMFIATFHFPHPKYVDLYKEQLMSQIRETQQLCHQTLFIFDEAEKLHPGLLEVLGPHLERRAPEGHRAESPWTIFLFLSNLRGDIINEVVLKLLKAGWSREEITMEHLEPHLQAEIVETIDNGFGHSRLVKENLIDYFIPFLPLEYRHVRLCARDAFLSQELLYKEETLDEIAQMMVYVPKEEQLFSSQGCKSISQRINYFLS
# Sequence of UniProt Q96S44 (Q96S44 whole entry, looked up): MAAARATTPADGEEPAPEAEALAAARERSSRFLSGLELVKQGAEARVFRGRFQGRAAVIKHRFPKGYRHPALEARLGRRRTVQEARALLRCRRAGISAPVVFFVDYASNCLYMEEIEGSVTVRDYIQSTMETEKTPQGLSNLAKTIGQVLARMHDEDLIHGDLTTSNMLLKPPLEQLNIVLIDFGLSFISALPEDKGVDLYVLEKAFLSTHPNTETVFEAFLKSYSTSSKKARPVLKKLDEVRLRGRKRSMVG
# Sequence of UniProt Q53H54 (Q53H54 whole entry, looked up): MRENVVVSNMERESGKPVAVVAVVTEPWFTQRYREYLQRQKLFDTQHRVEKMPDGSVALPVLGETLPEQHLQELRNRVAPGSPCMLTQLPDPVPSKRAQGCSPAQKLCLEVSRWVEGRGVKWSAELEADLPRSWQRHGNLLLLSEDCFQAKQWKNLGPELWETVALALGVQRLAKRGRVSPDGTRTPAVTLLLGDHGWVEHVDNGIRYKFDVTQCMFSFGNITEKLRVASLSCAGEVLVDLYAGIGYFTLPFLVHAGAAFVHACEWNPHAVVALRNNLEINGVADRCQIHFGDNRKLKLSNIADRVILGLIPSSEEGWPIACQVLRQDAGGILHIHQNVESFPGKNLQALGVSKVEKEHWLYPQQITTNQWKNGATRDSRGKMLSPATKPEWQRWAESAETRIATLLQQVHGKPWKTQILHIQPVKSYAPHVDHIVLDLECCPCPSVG
row,Target,log2 fold change
1,TOR3A (UniProt Q9H497),0.018 (inactive)
2,TRAF2 isoform 2 (UniProt Q12933),-0.004 (inactive)
3,TBRG4 (UniProt Q969Z0),0.001 (inactive)
4,TBL3 (UniProt Q12788),0.013 (inactive)
5,UBE3B (UniProt Q7Z3V4),0.068 (inactive)
6,TRA2A (UniProt Q13595),-0.027 (inactive)
7,TJP1 isoform 2 (UniProt Q07157),0.002 (inactive)
8,TPM4 isoform 2 (UniProt P67936),-0.027 (inactive)
9,TUBGCP3 (UniProt Q96CW5),0.003 (inactive)
10,TGOLN2 isoform 7 (UniProt O43493),0.009 (inactive)
11,TSPAN13 (UniProt O95857),0.102 (inactive)
12,TIMELESS (UniProt Q9UNS1),0.011 (inactive)
13,TRMT2A (UniProt Q8IZ69),0.012 (inactive)
14,TTC12 isoform 2 (UniProt Q9H892),-0.049 (inactive)
15,TMPO (UniProt P42167),0.006 (inactive)
16,TBK1 (UniProt Q9UHD2),0.015 (inactive)
17,TGFBRAP1 (UniProt Q8WUH2),0.007 (inactive)
18,TMEM14C (UniProt Q9P0S9),-0.047 (inactive)
19,TMEM164 (UniProt Q5U3C3),-0.184 (inactive)
20,TPM3 (UniProt P06753),-0.028 (inactive)

row,Target,log2 fold change
1,TTI2 (UniProt Q6NXR4),-0.009 (inactive)
2,TBC1D23 (UniProt Q9NUY8),0.032 (inactive)
3,TRIM25 (UniProt Q14258),-0.002 (inactive)
4,UBE2D1 (UniProt P51668),-0.03 (inactive)
5,TPP2 (UniProt Q5VZU9),0.056 (inactive)
6,TRMT12 (UniProt Q53H54),-0.081 (inactive)
7,TCAF2 (UniProt A6NFQ2),0.022 (inactive)
8,TRIM56 (UniProt Q9BRZ2),0 (inactive)
9,TTC27 (UniProt Q6P3X3),0 (inactive)
10,UBR5 (UniProt O95071),0.004 (inactive)
11,TROAP (UniProt Q12815),0.011 (inactive)
12,TUBGCP2 isoform 4 (UniProt Q9BSJ2),0.011 (inactive)
13,TTC5 (UniProt Q8N0Z6),-0.089 (inactive)
14,TRIM33 (UniProt H0Y612),-0.099 (inactive)
15,TP53RK (UniProt Q96S44),-0.013 (inactive)
16,TFCP2 (UniProt Q12800),-0.026 (inactive)
17,TIAL1 isoform 2 (UniProt Q01085),0.049 (inactive)
18,TRIM65 (UniProt Q6PJ69),0.047 (inactive)
19,TTF2 (UniProt Q9UNY4),0.037 (inactive)
20,TRAPPC9 isoform 2 (UniProt Q96Q05),-0.043 (inactive)

# Compound: CC1=C(C2=C(C=C1)C(=O)C3=CC=CC=C3N2CCCN)C
# Experiment: as above
# Method in brief: as §1
row,Target,log2 fold change
1,TOR3A (UniProt Q9H497),-0.022 (inactive)
2,TRAF2 isoform 2 (UniProt Q12933),-0.028 (inactive)
3,TBRG4 (UniProt Q969Z0),0.062 (inactive)
4,TBL3 (UniProt Q12788),-0.017 (inactive)
5,UBE3B (UniProt Q7Z3V4),0 (inactive)
6,TRA2A (UniProt Q13595),0.039 (inactive)
7,TJP1 isoform 2 (UniProt Q07157),-0.025 (inactive)
8,TPM4 isoform 2 (UniProt P67936),-0.025 (inactive)
9,TUBGCP3 (UniProt Q96CW5),-0.037 (inactive)
10,TGOLN2 isoform 7 (UniProt O43493),0.005 (inactive)
11,TSPAN13 (UniProt O95857),0.036 (inactive)
12,TIMELESS (UniProt Q9UNS1),-0.007 (inactive)
13,TRMT2A (UniProt Q8IZ69),-0.007 (inactive)
14,TTC12 isoform 2 (UniProt Q9H892),-0.042 (inactive)
15,TMPO (UniProt P42167),0.005 (inactive)
16,TBK1 (UniProt Q9UHD2),-0.016 (inactive)
17,TGFBRAP1 (UniProt Q8WUH2),0.015 (inactive)
18,TMEM14C (UniProt Q9P0S9),-0.146 (inactive)
19,TMEM164 (UniProt Q5U3C3),-0.153 (inactive)
20,TPM3 (UniProt P06753),0.013 (inactive)

row,Target,log2 fold change
1,TTI2 (UniProt Q6NXR4),0.018 (inactive)
2,TBC1D23 (UniProt Q9NUY8),-0.05 (inactive)
3,TRIM25 (UniProt Q14258),-0.005 (inactive)
4,UBE2D1 (UniProt P51668),-0.007 (inactive)
5,TPP2 (UniProt Q5VZU9),0.018 (inactive)
6,TRMT12 (UniProt Q53H54),-0.048 (inactive)
7,TCAF2 (UniProt A6NFQ2),0.055 (inactive)
8,TRIM56 (UniProt Q9BRZ2),0.002 (inactive)
9,TTC27 (UniProt Q6P3X3),-0.011 (inactive)
10,UBR5 (UniProt O95071),-0.011 (inactive)
11,TROAP (UniProt Q12815),0.02 (inactive)
12,TUBGCP2 isoform 4 (UniProt Q9BSJ2),-0.023 (inactive)
13,TTC5 (UniProt Q8N0Z6),-0.01 (inactive)
14,TRIM33 (UniProt H0Y612),-0.004 (inactive)
15,TP53RK (UniProt Q96S44),-0.004 (inactive)
16,TFCP2 (UniProt Q12800),0 (inactive)
17,TIAL1 isoform 2 (UniProt Q01085),0.015 (inactive)
18,TRIM65 (UniProt Q6PJ69),0.006 (inactive)
19,TTF2 (UniProt Q9UNY4),-0.084 (inactive)
20,TRAPPC9 isoform 2 (UniProt Q96Q05),-0.023 (inactive)
